nsP2pro inh: CHIKV nsP2 protease inhibition, primary qHTS; Q8JUX6; FRET peptide cleavage, nsP2pro, fluorescence 1 h; Potency, µM (top dose mostly 24.9 µM), hits mostly inhibitors; 31,000 compounds, 1.1% hits; AID 1964107; also: nearly all actives have a fitted effect of over 60% in size
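Enzyme 150 nM, substrate 2.5 uM (both final); Tris-HCl 10 mM pH 8.0 + 0.01% Tween 20; cpd up to 25 uM, 7 pts; 15 min preinc., 1 h RT; fluorescence ex 525/em 598.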
CHIKV nsP2 cell: cell-based CHIKV nsP2 protease inhibition, secondary | shares compounds with nsP2pro inh | Potency, µM (series often up to 51.1 µM), usual class: inhibitors | 450 compounds, 10% hits | AID 1964100 | cell-based CHIKV nsP2 protease reporter assay; also: nearly all actives have a fitted effect of over 70% in size
NSP2 full ctr: selectivity test for CHIKV nsP2 protease inhibitors: full-length NSP2; Full-length CHIKV NSP2 protease enzymatic counterscreen; Potency, µM (highest dose often 50.7 µM), actives largely listed as inhibitors; 410 compounds, 39% hits; shares compounds with nsP2pro inh; AID 1964101; also: nearly all actives have a fitted effect of over 65% in size
Furin counterscr: human furin inhibition, counterscreen for nsP2pro inhibitors. 410 compounds, 6% hits. shares compounds with nsP2pro inh. Potency, µM (doses to about 50.6 µM), hits mostly inhibitors. AID 1964102. Recombinant human furin enzymatic counterscreen, fluorogenic substrate
Target sequence (P09958 whole entry, looked up): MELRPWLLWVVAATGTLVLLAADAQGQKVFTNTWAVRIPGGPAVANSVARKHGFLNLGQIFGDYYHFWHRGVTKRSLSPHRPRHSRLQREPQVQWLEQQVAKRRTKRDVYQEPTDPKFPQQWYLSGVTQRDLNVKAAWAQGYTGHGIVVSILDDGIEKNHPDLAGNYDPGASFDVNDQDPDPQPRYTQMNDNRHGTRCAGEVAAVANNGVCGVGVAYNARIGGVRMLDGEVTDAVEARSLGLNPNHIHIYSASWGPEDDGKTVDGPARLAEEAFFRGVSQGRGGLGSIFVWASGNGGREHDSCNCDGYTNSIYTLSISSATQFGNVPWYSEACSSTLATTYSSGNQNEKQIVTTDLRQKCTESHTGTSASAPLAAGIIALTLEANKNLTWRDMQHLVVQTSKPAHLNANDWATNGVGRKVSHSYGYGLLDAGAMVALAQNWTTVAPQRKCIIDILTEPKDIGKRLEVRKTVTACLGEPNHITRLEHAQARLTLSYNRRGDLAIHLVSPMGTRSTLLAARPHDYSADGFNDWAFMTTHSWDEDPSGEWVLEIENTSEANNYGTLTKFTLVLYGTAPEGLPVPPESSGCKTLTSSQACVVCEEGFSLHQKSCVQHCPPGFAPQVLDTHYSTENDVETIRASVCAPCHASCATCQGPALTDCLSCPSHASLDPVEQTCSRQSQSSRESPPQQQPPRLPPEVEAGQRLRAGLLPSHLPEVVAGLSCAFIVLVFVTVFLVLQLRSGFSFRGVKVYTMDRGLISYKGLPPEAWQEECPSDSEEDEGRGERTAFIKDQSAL
NS23 peptide cs: selectivity test for CHIKV nsP2 protease inhibitors: endogenous NS2/3 peptide. shares compounds with nsP2pro inh. Purified CHIKV nsP2 protease, endogenous NS2/3 peptide cleavage. Potency, µM (titrated, usually from 51 µM), most hits filed as inhibitors. 410 compounds, 34% hits; also: nearly all actives have a fitted effect of over 55% in size
Papain counter: inhibits papain in a CHIKV nsP2 protease selectivity counterscreen; shares compounds with nsP2pro inh; purified papain protease activity, enzymatic inhibition; Potency, µM (titrated, usually from 51 µM), hits mostly inhibitors; 410 compounds, 5% hits; AID 1964104
nsP2pro confirm: CHIKV nsP2 protease inhibition, confirmatory qHTS; shares compounds with nsP2pro inh; CHIKV nsP2 protease enzymatic activity, qHTS; Potency, µM (top dose mostly 25.5 µM), most hits filed as inhibitors; 410 compounds, 43% hits; also: nearly all actives have a fitted effect of over 75% in size
HCV NS3 counter: HCV NS3/4A protease inhibition, counterscreen | shares compounds with nsP2pro inh | HCV NS3/4A protease biochemical counterscreen | Potency, µM (highest dose often 50.9 µM), usual class: inhibitors | 410 compounds, 20% hits | AID 1964106; also: nearly all actives have a fitted effect of over 55% in size
A number is an active result; . = inactive; ? = inconclusive; ! = not confirmed by another sample. Many of the other results were omitted from the sample, so hits are more common in it than they were. Calls follow the shape of the full dose curve.

SMILES	nsP2pro inh	others
O=C(Nc1ccc(S(=O)(=O)Nc2nccs2)cc1)[C@@H]1CC[C@H](C(=O)c2ccccc2)C1	.
CC(O)c1ccc(-c2ccc3ncnc(N4CCOCC4)c3c2)o1 (stereo unspecified)	10µM	CHIKV nsP2 cell=?;NSP2 full ctr=16µM;Furin counterscr=.;NS23 peptide cs=?;Papain counter=.;nsP2pro confirm=.;HCV NS3 counter=21µM
CC(C)N(C(=O)c1ccccc1-c1ccc(CS(C)(=O)=O)cn1)C(C)C	.
CCC1CN(Cc2nc(CCOC)no2)CCC(=O)N1Cc1ccccc1 (stereo unspecified)	.
CC(=O)c1cc(C(=O)NCc2c(C)ncc3c2CCNC3)[nH]n1	.
COc1ccc(CCNC(=O)c2ccc3nnc(C4CC4)n3c2)cc1	.
CCNC(=O)N[C@@H]1C=C[C@@H](c2c(C)nn(-c3ccc(F)cc3)c2C)C1	.
Cc1ccc(-c2cc(C(=O)N(C)c3ccccc3)c3ccccc3n2)cc1C	.
Cc1cccc(NC(=O)N[C@@H]2N=C(c3ccccc3)c3ccccc3N(C)C2=O)c1	?	CHIKV nsP2 cell=.;NSP2 full ctr=?;Furin counterscr=.;NS23 peptide cs=?;Papain counter=.;nsP2pro confirm=?;HCV NS3 counter=.
CCCCCCCC(=O)O	.
CC(C)CC(=O)N1C(C(=O)NCC2CCCO2)COC12CCC(C)CC2 (stereo unspecified)	.
CC(C)Nc1cccnc1N1CCN(C(=O)c2cc3cc(NS(C)(=O)=O)ccc3[nH]2)CC1	1.8µM!	CHIKV nsP2 cell=.;NSP2 full ctr=?;Furin counterscr=.;NS23 peptide cs=?;Papain counter=.;nsP2pro confirm=?;HCV NS3 counter=.
COc1ccccc1OCC(=O)NCc1nc(-c2ccc(Cl)cc2)no1	.
Cn1sc(=O)n(Cc2ccccc2)c1=O	6.2µM	CHIKV nsP2 cell=?;NSP2 full ctr=12µM;Furin counterscr=?;NS23 peptide cs=9.2µM;Papain counter=.;nsP2pro confirm=4µM;HCV NS3 counter=.
CC1=C(c2ccc(C)c(C)c2)S(=O)(=O)N=C1N1CCC(C(=O)NCc2ccc(Cl)cc2)CC1	.
COc1ccc(NC(=O)[C@@H]2C[C@H](c3ccc(F)cc3)N(Cc3ccccc3Cl)C2)cn1	.
Cn1cccc1C(=O)N1CC[C@H](NC(=O)Nc2ccc(F)cc2F)[C@H]1C(=O)N[C@H](Cc1ccccc1)C(N)=O	.
CCCS(=O)(=O)c1ncc(Cl)c(C(=O)N(Cc2ccccc2)Cc2ccco2)n1	5.6µM	CHIKV nsP2 cell=4.6µM;NSP2 full ctr=18µM;Furin counterscr=.;NS23 peptide cs=6.5µM;Papain counter=.;nsP2pro confirm=4.5µM;HCV NS3 counter=?
CN(C)CCc1c[nH]c2ccc(C[C@H]3COC(=O)N3)cc12	?	CHIKV nsP2 cell=.;NSP2 full ctr=.;Furin counterscr=.;NS23 peptide cs=.;Papain counter=.;nsP2pro confirm=?;HCV NS3 counter=.
C/C=C/C=C/C=C/C(=O)OC1C=C(C=O)C(O)(C(=O)O)C2(C)CCCC(C)(C)C12 (stereo unspecified)	.
Cc1sc2c(c1C)c(=O)n(Cc1ccccc1)c(=O)n2Cc1ccc(F)cc1	.
c1nc(NCC2CCCCC2)c2cc(-c3ccc4c(c3)OCO4)ccc2n1	.
Cc1oc(-c2ccc(C(=O)NCCCOC(C)C)cc2)nc1CS(=O)(=O)c1ccccc1	.
COC(=O)c1ccccc1NC(=O)Cn1c(CCC(=O)O)ccc1-c1cccs1	.
COc1ccc(-c2cc([C@H]3CN4CC[C@H]3C[C@@H]4COC(=O)Nc3ccccc3)n(C)n2)cc1	.
SMILES	nsP2pro inh	others
O=C(NCC1(N2CCN(c3ccccc3)CC2)CCOCC1)c1cccnc1Sc1ccccc1	.
CCC(CC)C(c1ccc(Nc2nc3ccccc3s2)cc1)n1cncn1 (stereo unspecified)	.
C/C=C(\C)C(=O)O[C@H]1CC2C(=C1C)[C@H]1OC(=O)[C@](C)(O)[C@]1(O)[C@H](OC(=O)CCC)C[C@@]2(C)OC(C)=O (stereo partly specified)	.
Cc1noc(C)c1[S+](=O)([O-])N1CCCC1C(=O)N1CCC(c2nc3ccncc3[nH]2)CC1 (stereo unspecified)	.
CCc1ccc(C(=O)N2CCC([C@@H]3CNC[C@H]3CO)CC2)cc1	.
CN(C)S(=O)(=O)N1CCc2nn(C)c(=O)n2CC1	.
O=C(COc1ccccc1Cl)N1CCN(CCc2ccncc2)CC1	.
O=C(/C=C/c1ccccc1)OC[C@H]1O[C@@H](OC(=O)c2cc(O)c(O)c(O)c2)[C@H](O)[C@@H](O)[C@@H]1O	.
CNC(=O)c1ccc2cc([C@@]3(O)CCn4cncc43)ccc2c1	.
Cc1ccc(N2CCC(CNc3nc(-c4ccccc4C(C)C)ncc3C)CC2)cn1	.
C=C1C(=O)O[C@H]2CC(=C)[C@H]3CC[C@@](C)(O)[C@@H]3CC12 (stereo partly specified)	.
CCCCC1C(=O)N(c2ccccc2)N(c2ccc(O)cc2)C1=O (stereo unspecified)	8.8µM	CHIKV nsP2 cell=?;NSP2 full ctr=21µM;Furin counterscr=.;NS23 peptide cs=6.5µM;Papain counter=.;nsP2pro confirm=8µM;HCV NS3 counter=.
Cc1ccccc1-c1cnc2[nH]cc(CC(=O)N3CCOCC3)c2c1	.
COC(=O)c1ccc(OC(C)=O)c2ncccc12	.
C[C@H](N)[C@H](O)c1ccc(O)c(O)c1	?	CHIKV nsP2 cell=.;NSP2 full ctr=?;Furin counterscr=.;NS23 peptide cs=9µM;Papain counter=.;nsP2pro confirm=?;HCV NS3 counter=0.052µM
CCOC(=O)C1CCN(C(=O)C(C)(C)NC(=O)Nc2ccc(C#N)cc2)CC1	.
Nc1c(-c2ccncc2)cc[nH]c1=O	.
CCN1CCC(N(Cc2ccc3c(c2)OCO3)C(=O)Nc2ccccc2OC)CC1	.
COc1ccc(-c2nc3ccc(OC)cc3s2)cc1	.
Cc1cn(C[C@H](N)C(=O)O)c(=O)n(Cc2ccsc2C(=O)O)c1=O	.
COc1ccc(-c2nc3ccccc3s2)cc1	.
C[C@@H]1C[C@@H](O)[C@@]23CO[C@]2(CO)CCC[C@@H]3[C@@]12C[C@@H](c1ccoc1)OC2=O	?	CHIKV nsP2 cell=.;NSP2 full ctr=.;Furin counterscr=.;NS23 peptide cs=.;Papain counter=.;nsP2pro confirm=.;HCV NS3 counter=.
Cc1ccccc1NC(=O)Nc1ccc(CN2C(=O)N([C@@H](CC(C)C)C(=O)N[C@@H](CC(=O)O)c3ccccc3)C(=O)C2(C)C)cc1	.
O=C(NCC(=O)N1CCCCC1)Nc1ccc2nnsc2c1	.
Cc1cc(Nc2nn(-c3ccccc3)c(=O)c3ccccc23)n[nH]1	.
Cc1nn(CCC#N)c(C)c1[C@@H]1C=C[C@@H](NC(=O)c2cccs2)C1	?	CHIKV nsP2 cell=.

Screens (PubChem)
